From PubChem BioAssay AID1159580 (chemical genetic matrix, 2015)
Where “and” joins values, the source holds several entries; their conditions need not be identical. Identical values can stand only once. Out of some 5,500 compounds screened, about 2,000 (36%) were called active. Another 18% or so got no clear call; they are omitted. No stated cut-off is given here; in the data, active means normalized growth mostly below about 0.91 (no sharp cut-off); inconclusive means no clear call, values can overlap the other calls; inactive means mostly above about 0.92. Some of the results follow.

Test: chemical genetic growth profiling, strain panel (AID 1159580);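 further: tested at 20 µM; growth read once vehicle control cultures reached saturation at 30 °C; 1 = growth at the plate median or of vehicle wells; lower values mean less growth of the strain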
Settings: S. cerevisiae deletion strains, growth OD

Measured: normalized growth

CCCCCCCCCCCCCCCC[n+]1ccccc1
active: locus YAL013W, strain DEP1, hits give low values 0.0574 | locus YAL021C, strain ccr4, hits give low values 0.0611 | locus YAL026C, strain drs2, hits give low values 0.0581 | locus YAL030W, strain snc1, hits give low values 0.0525 | locus YBL061C, strain skt5, hits give low values 0.0581 | locus YBR009C, strain hhf1, hits give low values 0.0558 | locus YBR021W, strain FUR4, hits give low values 0.0963 | locus YBR023C, strain chs3, hits give low values 0.0594 | locus YBR171W, strain sec66, hits give low values 0.0739 | locus YBR229C, strain ROT2, hits give low values 0.0303 | locus YBR231C, strain swc5, hits give low values 0.0577 | locus YBR279W, strain paf1, hits give low values 0.0555 | locus YCL011C, strain gbp2, hits give low values 0.053 | locus YCL016C, strain dcc1, hits give low values 0.0599 | locus YCL029C, strain bik1, hits give low values 0.058 | locus YCL061C, strain MRC1, hits give low values 0.0607 | locus YCL069W, strain vba3, hits give low values 0.0581 | locus YCR088W, strain abp1, hits give low values 0.0584 | locus YDL005C, strain med2, hits give low values 0.0695 | locus YDL035C, strain GPR1, hits give low values 0.0498 | locus YDL040C, strain nat1, hits give low values 0.0541 | locus YDL074C, strain BRE1, hits give low values 0.0827 | locus YDL101C, strain DUN1, hits give low values 0.0526 | locus YDL134C, strain PPH21, hits give low values 0.0538 | locus YDL185W, strain tfp1, hits give low values 0.0538 | locus YDL192W, strain arf1, hits give low values 0.0595 | locus YDR001C, strain nth1, hits give low values 0.0571 | locus YDR069C, strain doa4, hits give low values 0.0582 | locus YDR101C, strain arx1, hits give low values 0.0554 | locus YDR137W, strain rgp1, hits give low values 0.0947 | locus YDR150W, strain NUM1, hits give low values 0.0551 | locus YDR159W, strain sac3, hits give low values 0.0818 | locus YDR162C, strain NBP2, hits give low values 0.047 | locus YDR195W, strain ref2 0.109 | locus YDR297W, strain sur2, hits give low values 0.0517 | locus YDR318W, strain mcm21, hits give low values 0.0596 | locus YDR334W, strain swr1, hits give low values 0.061 | locus YDR335W, strain msn5, hits give low values 0.0563 | locus YDR388W, hits give low values 0.0552 | locus YDR392W, strain spt3, hits give low values 0.068 | locus YDR502C, strain sam2, hits give low values 0.0615 | locus YEL003W, strain gim4, hits give low values 0.0501 | locus YEL037C, strain rad23, hits give low values 0.0542 | locus YEL061C, strain CIN8 (second series), hits give low values 0.0582 | locus YEL061C, strain CIN8, hits give low values 0.0502 | locus YER015W, strain faa2, hits give low values 0.0581 | locus YER016W, strain bim1, hits give low values 0.0593 | locus YER110C, hits give low values 0.0712 | locus YER111C, strain swi4, hits give low values 0.0669 | locus YER155C, strain BEM2 (second series), hits give low values 0.0821 | locus YER155C, strain BEM2, hits give low values 0.0622 | locus YER167W, strain BCK2, hits give low values 0.0514 | locus YFR010W, strain ubp6, hits give low values 0.0662 | locus YGL078C, strain dbp3, hits give low values 0.0557 | locus YGL086W, strain mad1, hits give low values 0.0563 | locus YGL167C, strain pmr1, hits give low values 0.0673 | locus YGL173C, strain kem1, hits give low values 0.0629 | locus YGL227W, strain vid30, hits give low values 0.062 | locus YGL240W, strain doc1, hits give low values 0.0671 | locus YGL248W, strain PDE1, hits give low values 0.0451 | locus YGL253W, strain hxk2, hits give low values 0.0516 | locus YGR135W, strain pre9, hits give low values 0.0612 | locus YGR252W, strain gcn5, hits give low values 0.17 | locus YHR013C, strain ard1, hits give low values 0.0961 | locus YHR027C, strain rpn1, hits give low values 0.0594 | locus YHR030C, strain SLT2, hits give low values 0.0512 and 0.0945 | locus YHR079C, strain IRE1 (second series), hits give low values 0.0605 | locus YHR079C, strain IRE1, hits give low values 0.11 | locus YHR094C, strain hxt1, hits give low values 0.0564 | locus YHR129C, strain ARP1, hits give low values 0.0537 | locus YHR142W, strain chs7, hits give low values 0.0693 | locus YHR200W, strain rpn10, hits give low values 0.0581 | locus YIL066C, strain RNR3, hits give low values 0.0411 | locus YIL073C, strain SPO22, hits give low values 0.106 | locus YIL125W, strain kgd1, hits give low values 0.0545 | locus YIR030C, strain dcg1, hits give low values 0.0571 | locus YJL092W, strain hpr5, hits give low values 0.0574 | locus YJL095W, strain BCK1 (second series), hits give low values 0.0528 | locus YJL095W, strain BCK1, hits give low values 0.0624 and 0.0966 | locus YJL115W, strain asf1, hits give low values 0.0684 | locus YJL129C, strain trk1, hits give low values 0.0768 | locus YJL134W, strain LCB3, hits give low values 0.047 | locus YJL154C, strain vps35, hits give low values 0.057 | locus YJL164C, strain tpk1, hits give low values 0.0549 | locus YJL166W, strain qcr8, hits give low values 0.0563 | locus YJL168C, strain set2, hits give low values 0.0564 | locus YJL187C, strain SWE1 (second series), hits give low values 0.0398 | locus YJL187C, strain SWE1, hits give low values 0.0529 | locus YJR043C, strain POL32, hits give low values 0.0648 | locus YJR066W, strain TOR1, hits give low values -0.000212 | locus YKL009W, strain mrt4, hits give low values 0.0643 | locus YKL068W, hits give low values 0.0564 | locus YKL085W, strain MDH1 (second series), hits give low values 0.0485 | locus YKL085W, strain MDH1, hits give low values 0.0485 | locus YKL160W, strain elf1, hits give low values 0.058 | locus YKR001C, strain vps1, hits give low values 0.0609 | locus YKR026C, strain gcn3, hits give low values 0.058 | locus YKR091W, strain srl3, hits give low values 0.0563 | locus YLL001W, strain dnm1, hits give low values 0.0595 | locus YLL026W, hits give low values 0.0533 | locus YLL041C, strain sdh2, hits give low values 0.0527 | locus YLR027C, strain aat2, hits give low values 0.0516 | locus YLR039C, strain RIC1, hits give low values 0.101 | locus YLR058C, strain SHM2, hits give low values 0.0432 | locus YLR102C, strain apc9, hits give low values 0.058 | locus YLR113W, strain HOG1, hits give low values 0.126 | locus YLR221C, strain rsa3, hits give low values 0.0565 | locus YLR258W, strain gsy2, hits give low values 0.0549 | locus YLR262C, strain YPT6 (second series), hits give low values 0.0739 | locus YLR262C, strain YPT6, hits give low values 0.0999 | locus YLR268W, strain sec22, hits give low values 0.0648 | locus YLR320W, strain mms22, hits give low values 0.0701 | locus YLR330W, strain CHS5, hits give low values 0.0543 | locus YLR342W, strain FKS1 (second series), hits give low values 0.0596 | locus YLR342W, strain FKS1, hits give low values 0.0608 | locus YLR357W, strain rsc2, hits give low values 0.119 | locus YLR370C, strain arc18, hits give low values 0.0588 | locus YLR371W, strain rom2, hits give low values 0.0606 | locus YLR384C, strain iki3, hits give low values 0.0569 | locus YLR418C, strain cdc73, hits give low values 0.0923 | locus YML016C, strain PPZ1, hits give low values 0.0531 | locus YML032C, strain rad52, hits give low values 0.0676 | locus YML120C, strain ndi1, hits give low values 0.0532 | locus YML124C, strain tub3, hits give low values 0.0589 | locus YMR058W, strain fet3, hits give low values 0.0569 | locus YMR078C, strain ctf18, hits give low values 0.0681 | locus YMR125W, strain sto1, hits give low values 0.0655 | locus YMR129W, hits give low values 0.0538 | locus YMR205C, strain PFK2, hits give low values 0.0777 | locus YMR223W, strain ubp8, hits give low values 0.061 | locus YMR231W, strain pep5, hits give low values 0.0645 | locus YMR307W, strain GAS1, hits give low values 0.134 | locus YNL067W, strain RPL9B, hits give low values 0.0493 | locus YNL071W, strain lat1, hits give low values 0.0582 | locus YNL153C, strain GIM3, hits give low values 0.0537 | locus YNL183C, strain NPR1, hits give low values -0.00168 | locus YNL209W, strain ssb2, hits give low values 0.0552 | locus YNL233W, strain BNI4, hits give low values 0.0562 | locus YNL248C, strain rpa49, hits give low values 0.0711 | locus YNL250W, strain rad50, hits give low values 0.0768 | locus YNL271C, strain bni1, hits give low values 0.0589 | locus YNL298W, strain CLA4, hits give low values 0.0577 | locus YNL307C, strain MCK1, hits give low values 0.0655 | locus YNL322C, strain KRE1 (second series), hits give low values 0.06 | locus YNL322C, strain KRE1, hits give low values 0.048 | locus YNR049C, strain mso1, hits give low values 0.0552 | locus YNR052C, strain pop2, hits give low values 0.0583 | locus YOL147C, strain pex11, hits give low values 0.0569 | locus YOR001W, strain rrp6, hits give low values 0.0649 | locus YOR061W, strain CKA2, hits give low values 0.0309 | locus YOR069W, strain VPS5, hits give low values 0.0516 | locus YOR070C, strain gyp1, hits give low values 0.0562 | locus YOR080W, strain dia2, hits give low values 0.0607 | locus YOR083W, strain WHI5, hits give low values 0.0593 | locus YOR106W, strain vam3, hits give low values 0.0617 | locus YOR136W, strain idh2, hits give low values 0.0704 | locus YOR144C, strain elg1, hits give low values 0.0544 | locus YOR184W, strain ser1, hits give low values 0.0674 | locus YOR231W, strain MKK1, hits give low values 0.0972 | locus YOR265W, strain rbl2, hits give low values 0.0533 | locus YOR270C, strain vph1, hits give low values 0.0863 | locus YOR290C, strain snf2, hits give low values 0.0573 | locus YOR316C, strain cot1, hits give low values 0.0567 | locus YPL051W, strain arl3, hits give low values 0.06 | locus YPL055C, strain LGE1, hits give low values 0.0709 | locus YPL078C, strain atp4, hits give low values 0.0604 | locus YPL106C, strain sse1, hits give low values 0.0881 | locus YPL240C, strain hsp82, hits give low values 0.0535 | locus YPL241C, strain CIN2, hits give low values 0.0502 | locus YPL256C, strain CLN2, hits give low values 0.113 | locus YPR119W, strain clb2, hits give low values 0.0599 | locus YPR141C, strain kar3, hits give low values 0.0617 | locus YPR163C, strain tif3, hits give low values 0.0683 | locus YPR167C, strain met16, hits give low values 0.06 | strain wtn01, hits give low values 0.061
